In PubChem BioAssay one finds z-score data, which are given here for 16 compounds.

Each structure is given as a SMILES string. Activity calls are given as the source filed them.

The nature of experiment [1]: A549 cell viability effects, profiling panel, calcein-AM fluorescence, 48 h, basal (AID 1162). As to conditions: higher = more signal.
Experiment [2] can be described thus: adipocyte viability effects, profiling panel, cell-based, 3T3-L1 adipocytes, calcein-AM fluorescence, 48 h, basal (AID 1163). The note with it: 3T3-L1 adipocytes viability, higher = more signal.
Experiment [3] in a line: HepG2 cell viability effects, profiling panel, calcein-AM fluorescence, 48 h, basal (AID 1164). As to conditions: higher = more signal.
Experiment [4] in a line: MM1S cell viability effects, profiling panel, calcein-AM fluorescence, 48 h, basal (AID 1165).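 Further: viability of MM1S multiple myeloma cells under basal unstimulated conditions.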 The note with it: higher = more signal.
Experiment [5] can be described thus: basal RPMI8226 viability, no added stimulus, profiling panel, cell-based, calcein-AM fluorescence, 48 h, PK04 Diversity Set (AID 1166).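 Further: cells grown under basal conditions without added stimulus.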 The note with it: RPMI8226 myeloma viability, higher = more signal.
Experiment [6] can be described thus: basal HepG2 mitochondrial membrane potential changes, profiling panel, cell-based, JC-1 fluorescence, 24 h, 100 nL compound (AID 1167). The note with it: higher = more signal.
A short description of experiment [7]: basal 3T3-L1 adipocyte mitochondrial potential changes, profiling panel, cell-based, JC-1 fluorescence, 3T3-L1 adipocytes, 24 h, 100 nL compound (AID 1168). The note with it: JC-1 mitochondrial fluorescence, higher = more signal, called active from +8 up or from −8 down.
Experiment [8] can be described thus: basal RPMI8226 mitochondrial membrane potential changes, profiling panel, cell-based, JC-1 fluorescence, 24 h, 100 nL compound (AID 1169). As to conditions: RPMI8226 myeloma, JC-1 mitochondrial potential fluorescence, higher = more signal.
Experiment [9] in a line: basal MM1S mitochondrial membrane potential changes, profiling panel, cell-based, JC-1 fluorescence, 24 h, 100 nL compound (AID 1170). The note with it: higher = more signal.
Experiment [10] is described as follows: A549 lung cancer cell viability effects, profiling panel, resazurin fluorescence, 24 h, PK04 Diversity Set (AID 1171). The note with it: higher = more signal, called active from +8 up or from −8 down. (The colour change of resazurin is a common sign of viable cells or microbes.)
Further: test concentration not given here.

Consider `CC(C)(C)OC(=O)CC[C@]1(C(=O)NCCN2CCOCC2)COC(c2ccc(OCCCO)cc2)=N1`, for which the z-score was 0.263 in [1]; -0.555 in experiment [2]; 0.854 in [3]; -0.61 in experiment [4]; 0.512 in [5]; 0.0561 in [6]. Besides, the z-score in experiment [7] was 0.588 (inactive); in experiment [8], 0.212; in experiment [9], -0.699; in [10], 0.412 (inactive).

In the case of `COCCOC(=O)N1C(=O)[C@@]2(c3cc(C#CCCO)ccc31)[C@H](c1ccc(OCCO)cc1)N1[C@H](c3ccccc3)[C@H](c3ccccc3)OC(=O)[C@H]1[C@@H]2C(N)=O`, the z-score in experiment [1] is 0.617; in experiment [2], 0.435; in [3], 1.35; in experiment [4], -0.109; in experiment [5], -0.804; in experiment [6] it was -0.72. Moreover, the z-score in experiment [7] was -0.456 (inactive); in [8], -0.899; in experiment [9] it was -0.0462; in [10] it was 0.215 (inactive).

For the compound `COCCOC(=O)N1C(=O)[C@@]2(c3ccccc31)[C@H](c1ccc(OCCO)cc1)N1[C@H](c3ccccc3)[C@H](c3ccccc3)OC(=O)[C@H]1[C@@H]2C(=O)N1CCc2cc(OC)c(OC)cc2C1`, the z-score is 0.114 in experiment [1]; 1.09 in experiment [2]; 1.37 in [3]; 0.175 in experiment [4]; -0.0296 in experiment [5]; 0.39 in experiment [6]. Also, the z-score was 3.06 (inactive) in experiment [7], -0.749 in experiment [8], -1.53 in [9] and -0.247 (inactive) in experiment [10].

Take `CC(CO)N1C(=O)[C@@H]2C3C(=O)OCCC/C=C\[C@H]3OC23C=CCN(CCN2CCOCC2)C(=O)[C@@H]13` (stereo not given in full): the z-score in [1] is -0.31; in experiment [2], -0.414; in [3], 0.755; in experiment [4], 1.92; in experiment [5] it was 0.435; in experiment [6], 0.559. The z-score in [7] was -0.109 (inactive); in experiment [8] it was 0.357; in experiment [9], -1.07; in [10], -0.7 (inactive).

Take `COCC(=C=CC[C@H](O)c1ccccc1OCCO)CCO`: the z-score in experiment [1] is 0.474; in experiment [2], -0.233; in experiment [3], 0.304; in experiment [4], -0.48; in experiment [5], -0.0001; in experiment [6], -0.853. Moreover, the z-score in experiment [7] is -0.624 (inactive); in experiment [8] it was -0.345; in experiment [9] it was -0.654; in experiment [10], -0.323 (inactive).

For `C#CCN1[C@H](/C=C/C2CC2)[C@H](Cc2ccccc2)OC(=O)[C@@H]1Cc1ccccc1`, the z-score in [1] is -0.627; in experiment [2], 0.0556; in [3], -0.0365; in experiment [4], -2.65; in [5] it was -2.47; in experiment [6], 1.31. For the same compound, the z-score in experiment [7] was -0.0709 (inactive); in experiment [8], -0.294; in experiment [9], -0.719; in experiment [10] it was 2.37 (inactive).

Consider `CCOC(=O)C[C@H]1[C@H](OC(=O)c2ccc(-c3ccccc3)cc2)[C@@H](NC(=O)c2ccccc2)c2cc(OCCCO)ccc2N1C(=O)c1ccc2ccccc2n1`, for which the z-score in experiment [1] was -0.208; in [2] it was -0.0559; in [3], 0.261; in experiment [4] it was -0.936; in experiment [5], -0.617; in experiment [6], 0.0102. Also, the z-score in experiment [7] was -0.811 (inactive); in experiment [8] it was 0.939; in experiment [9] it was -0.386; in experiment [10], -0.264 (inactive).

For `O=C(O)[C@H](Cc1ccccc1)n1cc(-c2ccccc2)nn1`, the z-score is -0.757 in [1]; -0.853 in experiment [2]; -0.177 in [3]; 0.269 in [4]; -0.157 in [5]; -0.601 in experiment [6]. Further, the z-score in experiment [7] is -0.0821 (inactive); in experiment [8], 0.666; in [9] it was 0.348; in [10], -0.143 (inactive).

For the compound `O=C1NC(=O)C2C1C=CC(C(O)c1ccc(-c3ccccc3)s1)N2Nc1ccc(Cl)cc1Cl` (stereo not given), the z-score in experiment [1] is -1.95; in [2] it was -0.901; in [3], -2.13; in experiment [4], -3.61; in experiment [5] it was -3.05; in experiment [6], -2.92. Also, the z-score in [7] was -1.08 (inactive); in experiment [8] it was -0.983; in [9] it was -0.247; in experiment [10], -1.65 (inactive).

In the case of `COC(=O)[C@@]1(Cc2ccc(OC)cc2)[C@H]2c3cc(C(=O)N4CCCC4)n(CCc4ccc(O)c(O)c4)c3C[C@H]2CN1C(=O)c1ccccc1`, the z-score was -0.393 in [1]; 0.609 in experiment [2]; -0.0727 in experiment [3]; -3.36 in [4]; -2.19 in experiment [5]; 0.923 in experiment [6]. In addition, the z-score was -1.13 (inactive) in experiment [7], -0.445 in experiment [8], -1.13 in experiment [9] and -0.0046 (inactive) in experiment [10].

Consider `COc1ccc([C@H]2C[C@H]3C(Br)=C[C@@]2(CO)C(=O)[C@]32CO2)cc1`, for which the z-score in experiment [1] was -0.0583; in experiment [2], -0.335; in [3], -0.898; in [4], -2.71; in [5] it was -0.106; in [6], -2.76. For the same compound, the z-score in experiment [7] is 0.134 (inactive); in [8] it was -0.401; in experiment [9] it was -1.09; in experiment [10], 0.417 (inactive).

As to `CCOC(=O)C1=CC[C@@H](c2ccccc2)N(S(=O)(=O)c2ccc(C)cc2)[C@H]1c1ccc(CC)cc1`, the z-score in [1] is -0.516; in experiment [2], -0.932; in experiment [3], -0.217; in experiment [4], 0.677; in [5], 0.0825; in experiment [6] it was 5.94. Moreover, the z-score in experiment [7] is -0.149 (inactive); in [8], -0.27; in experiment [9] it was -1.84; in experiment [10] it was 1.48 (inactive).

With `C=CCOC(=O)[C@H]1[C@@H]2C(=O)O[C@@H](c3ccccc3)[C@@H](c3ccccc3)N2[C@@H](c2ccc(OCCOC(=O)[C@@H]3C[C@@H]4C(=O)N5CCC[C@H]5C(=O)N4[C@@H]3c3cccc(OCCO)c3)cc2)[C@]12C(=O)Nc1ccc(I)cc12`, the z-score was -1.06 in experiment [1]; 0.997 in [2]; -0.649 in experiment [3]; -0.349 in [4]; 0.206 in [5]; -0.689 in experiment [6]. In addition, the z-score in experiment [7] is 1.19 (inactive); in experiment [8], -0.643; in [9], -0.959; in experiment [10], -0.476 (inactive).

Take `CCOC(=O)C1=C[C@@H](C(C)C)N(S(=O)(=O)c2ccc(C)cc2)[C@H]1c1ccccc1F`: the z-score in experiment [1] was -1.2; in experiment [2] it was 0.0139; in [3], -0.972; in experiment [4] it was -0.463; in [5] it was -1.08; in experiment [6], 0.175. Besides, the z-score in [7] was 0.227 (inactive); in experiment [8], -0.128; in experiment [9], -0.581; in experiment [10], 1.76 (inactive).

For `CN(C)CCCC[C@@H]1NC(=O)[C@H]2C[C@@H](C(=O)NCCCCCN)[C@@H](c3cccc(OCCO)c3)N2C1=O`, the z-score was 0.227 in experiment [1]; 0.167 in [2]; -0.42 in experiment [3]; -1.44 in experiment [4]; 0.537 in [5]; 1.28 in experiment [6]. Also, the z-score in experiment [7] was 1.18 (inactive); in [8] it was 0.51; in experiment [9], 1.26; in experiment [10] it was 0.123 (inactive).

Take `COc1ccc(C#Cc2ccc3c(c2)[C@]2(C(=O)N3)[C@H](c3ccc(O)cc3)N3[C@H](c4ccccc4)[C@H](c4ccccc4)OC(=O)[C@H]3[C@@H]2C(=O)N2CCc3cc(OC)c(OC)cc3C2)cc1`: the z-score is -0.258 in experiment [1]; -0.817 in experiment [2]; -0.0752 in experiment [3]; -0.405 in experiment [4]; -2.87 in [5]; -0.458 in experiment [6]. Besides, the z-score is 2.25 (inactive) in experiment [7], -0.727 in experiment [8], -0.418 in experiment [9] and -0.565 (inactive) in [10].
